# Results from PubChem BioAssay (NCI).
# The panel holds about 83,000 compounds, 20% with a hit somewhere; the sample as a whole holds those more often.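 Single-concentration screen, 48 h exposure, 96-well plates. Endpoint: percent growth. Below 10 = active.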 Activity calls are given as the source filed them.
# Test system: SN12C renal
# Test: NCI-60 one-dose screen, 48 h (100 = growth as untreated, 0 = no growth, -100 = all killed)
# Settings: 10 µM unless noted
# Protocol: Growth inhibition of the SN12C human tumor cell line is measured as a screen for anti-cancer activity. Cells are grown in 96 well plates and exposed to the test compound for 48 hours. Compounds are tested at a single concentration, which is 10^-5 M for most compounds. The reported endpoint is percent growth (GI% or GIPRCNT), where numbers from 0 - 100% represent growth inhibition, and numbers from -100% - 0 represent cell death. For example, a value of 40 represents 60% growth inhibition. A value of 0 means no net growth occurred over the course of the experiment. A value of -40 indicates 40% of cells at the beginning of the experiment died by the end of the experiment. A value of -100 means all cells are dead at the end of the experiment.
# NCI-60 Human Tumor Cell Lines Screen was performed using the standard one-dose NCI protocol, which is described in more detail at https://dtp.cancer.gov/discovery_development/nci-60/default.htm.
# Compounds with GIPRCNT values below 10 were considered active. Activity score was based on GIPRCNT using the following formula: […]
# Score is 0 for GIPRCNT values of 100 or above, 50 for GIPRCNT values of 0, and 100 for GIPRCNT values of -100.
row,Structure (SMILES),growth
1,COc1cnc2c(c1)C(=O)c1c-2n(CCCNC(C)C)c(=O)c2cc(Cl)ccc12,17.3% (inactive)
2,Oc1ccc(-c2nnc3c4[nH]ccc4ncn23)cc1,95.2% (inactive)
3,NNC(=O)CSc1nc2scc(-c3ccccc3)c2c(=O)n1-c1ccccc1,101% (inactive)
4,COC(=O)CSc1ccc(Cl)cc1,121% (inactive)
5,ClCc1c(Cl)c(Cl)c(Cl)c(CCl)c1Cl,41.5% (inactive)
6,CCOC(=O)c1ccc(NC(=O)CSC(N)=O)cc1,107% (inactive)
7,CC(C)CC1NC(=O)C(CC(C)C)N(CO)C1=O (stereo not given),99.4% (inactive)
8,CC[C@]1(O)C[C@H]2CN(CCc3c([nH]c4ccccc34)C(C(=O)OC)(c3cc4c(cc3OC)N(C)[C@H]3[C@@](O)(C(=O)OC)[C@H](OC(C)=O)[C@]5(CC)[C@@H]6C[C@@H]6CN6CC[C@]43[C@@H]65)C2)C1 (stereo not given in full),22.2% (inactive)
9,Cc1ccccc1NC(=O)c1sc2nc3c(cc2c1N)C(=O)CCC3,64.5% (inactive)
10,C#C[C@]1(O)CC[C@H]2[C@@H]3CC=C4c5sc(-c6cccc(Br)c6)nc5CC[C@]4(C)[C@H]3CC[C@@]21C,96.3% (inactive)
11,O=C(/C=C/c1ccco1)c1ccccc1O,102% (inactive)
12,N=C(N)c1ccc(-c2ccc(-c3cccs3)s2)cc1F,-65.3% (active)
13,O=C(N/N=C/c1ccc([N+](=O)[O-])cc1)c1ccccc1Nc1ccnc(C(F)(F)F)c1,83.9% (inactive)
14,CC1=CC(=O)OC1C/C=C(\C)CCC1[C@@]2(C)CCC[C@@](C)(C(=O)O)C2CC[C@@]1(C)O (stereo not given in full),41% (inactive)
15,O=S(=O)(Nc1ccc2ccccc2c1)N1CCCCC1,81.9% (inactive)
16,CN(C)CCNC(=O)n1cc(-c2ccncc2)c(-c2cc(O)cc(Cl)c2)n1,91.9% (inactive)
17,O=c1c2cc(Br)cc(Br)c2nc(-c2ccc(Cl)cc2)n1/N=C/c1cccc(F)c1,53.5% (inactive)
18,Cc1cccc(/C=N/n2c(-c3ccc(Cl)cc3)nc3c(Br)cc(Br)cc3c2=O)c1,47.9% (inactive)
19,c1ccc(-c2ccc(-c3ccccc3)[nH]2)cc1,95.5% (inactive)
20,O=C1C(Cl)=C(Nc2cccc3ccccc23)C(=O)c2ccccc21,80.1% (inactive)

row,Structure (SMILES),growth
1,O=C1OCC2=C1C(c1ccccc1)c1cc3c(cc1N2CCO)OCO3 (stereo not given),39% (inactive)
2,NS(=O)(=O)c1ccc(CCn2c(SCC(=O)N/N=C/c3ccccc3O)nc3ccccc3c2=O)cc1,51.3% (inactive)
3,COc1ccc2c(c1)sc1nc(-c3ccccc3)c(-c3cccc4ccccc34)n12,44.7% (inactive)
4,Nc1c(N)c2ccccc2c2ccccc12,99.5% (inactive)
5,O=P(O)(O)C(O)(Cc1cccnc1)P(=O)(O)O,94% (inactive)
6,COC(=O)[C@H](Cc1cn(C)cn1)NC(=O)[C@H](CC(C)C)NC(=O)Nc1cc(C(F)(F)F)cc(C(F)(F)F)c1,-92.8% [100 µM] (active)
7,CC(=O)c1ccc(N2C(=O)c3ccc(Oc4ccccc4)cc3C2=O)cc1,98.4% (inactive)
8,COc1ccc(-c2nn(C(=O)NCCN(C)C)cc2-c2ccncc2)cc1Cl,49.6% (inactive)
9,CNC(=O)c1c(NC(=O)c2ccc(C(C)C)cc2)sc2c1CCC(=O)C2,-10.8% (active)
10,CCn1c(=O)c(C(=O)NCCCO)c(O)c2ccccc21,104% (inactive)
11,COc1ccc(NC(=O)Cn2c(=O)sc3c(-c4ccc(Cl)cc4)cc(-c4ccc(Cl)cc4)nc32)cc1,93.2% (inactive)
12,Cc1cccc2nc3ccccc3c(Nc3ccc(NS(C)(=O)=O)cc3)c12,38.9% (inactive)
13,COc1cc(-c2nc(-c3ccc(-c4nc5ccc(F)cc5[nH]4)cc3)no2)cc(OC)c1OC,66.1% (inactive)
14,CCOC(=O)C#Cc1c(C(=O)OCC)nnn1[C@@H]1O[C@H](COC(C)=O)[C@@H](OC(C)=O)[C@H]1OC(C)=O,88.5% (inactive)
15,NC(=O)c1ccc[n+](Cc2ccccc2)c1,101% (inactive)
16,O=C(Nc1cccc(-n2ccc3c(NC(=O)c4ccccc4)nccc32)c1)c1ccc(Cl)c(Cl)c1,-83.8% (active)
17,NS(=O)(=O)c1ccc(CCn2c(SCC(=O)N/N=C/c3cc4ccccc4[nH]3)nc3ccccc3c2=O)cc1,73.4% (inactive)
18,O=S(=O)(Cc1ccc(Cl)cc1Cl)c1ccc(Cl)cc1,49.4% (inactive)
19,CC(C)C/C=C/C=C/C(=O)N[C@@H](CC(N)=O)C(=O)N[C@@H]1C(=O)N[C@H](c2ccc(O)cc2)C(=O)N[C@H](CCCN)C(=O)N[C@H]([C@@H](C)O)C(=O)N[C@H](c2ccc(O)cc2)C(=O)N[C@H](c2ccc(O)cc2)C(=O)N[C@H]([C@H](C)O)C(=O)N[C@H](Cc2ccccc2)C(=O)N[C@H](CCCN)C(=O)N[C@H](c2ccc(O[C@H]3O[C@@H](CO)[C@@H](O)[C@@H](O)[C@H]3O[C@@H]3O[C@H](CO)[C@H](O)[C@H](O)[C@@H]3O)cc2)C(=O)N[C@H]([C@H](C)O)C(=O)N[C@H](c2ccc(O)cc2)C(=O)NCC(=O)N[C@H](CC(C)C)C(=O)N[C@H](C)C(=O)N[C@H](c2ccc(O)c(Cl)c2)C(=O)O[C@@H]1C(N)=O,94.5% (inactive)
20,CCOC(=O)CCN(CCC(=O)OCC)c1ccccc1,110% (inactive)
